# Columns and labels:
# [1] = molecular target: T1, Ephrin type-A receptor 3 (Homo sapiens) (UniProt P29320); details: at 10 µM
# T1 sequence (whole entry): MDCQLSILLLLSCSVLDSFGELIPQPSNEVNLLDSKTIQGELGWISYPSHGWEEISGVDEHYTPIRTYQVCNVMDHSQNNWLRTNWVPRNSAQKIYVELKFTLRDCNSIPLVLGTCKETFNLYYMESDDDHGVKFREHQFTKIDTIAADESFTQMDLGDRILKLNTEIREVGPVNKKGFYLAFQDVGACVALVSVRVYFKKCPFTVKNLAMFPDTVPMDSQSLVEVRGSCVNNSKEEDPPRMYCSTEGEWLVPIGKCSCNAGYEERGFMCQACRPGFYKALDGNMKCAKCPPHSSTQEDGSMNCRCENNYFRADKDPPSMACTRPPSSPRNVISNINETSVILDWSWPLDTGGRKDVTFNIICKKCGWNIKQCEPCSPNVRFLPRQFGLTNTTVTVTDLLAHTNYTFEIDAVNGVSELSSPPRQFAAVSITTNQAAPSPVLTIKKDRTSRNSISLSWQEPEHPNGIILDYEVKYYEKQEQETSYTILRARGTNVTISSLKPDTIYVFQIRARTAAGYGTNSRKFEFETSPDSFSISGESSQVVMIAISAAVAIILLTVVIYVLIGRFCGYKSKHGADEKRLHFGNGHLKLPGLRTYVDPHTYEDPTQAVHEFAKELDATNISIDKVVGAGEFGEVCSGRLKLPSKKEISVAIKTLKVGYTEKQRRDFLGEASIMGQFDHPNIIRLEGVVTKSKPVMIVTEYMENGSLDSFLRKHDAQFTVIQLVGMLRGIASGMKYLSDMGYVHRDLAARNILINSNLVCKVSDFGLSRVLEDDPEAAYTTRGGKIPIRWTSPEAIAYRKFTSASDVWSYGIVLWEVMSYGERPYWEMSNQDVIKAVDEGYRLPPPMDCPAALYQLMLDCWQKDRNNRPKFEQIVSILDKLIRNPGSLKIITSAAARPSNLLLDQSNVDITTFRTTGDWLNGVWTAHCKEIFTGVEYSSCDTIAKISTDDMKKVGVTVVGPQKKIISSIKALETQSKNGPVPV
# [2] = molecular target: Ephrin type-A receptor 4 (Homo sapiens) (UniProt P54764); details: at 1 µM
# Ephrin type-A receptor 4 (Homo sapiens), sequence (P54764 whole entry): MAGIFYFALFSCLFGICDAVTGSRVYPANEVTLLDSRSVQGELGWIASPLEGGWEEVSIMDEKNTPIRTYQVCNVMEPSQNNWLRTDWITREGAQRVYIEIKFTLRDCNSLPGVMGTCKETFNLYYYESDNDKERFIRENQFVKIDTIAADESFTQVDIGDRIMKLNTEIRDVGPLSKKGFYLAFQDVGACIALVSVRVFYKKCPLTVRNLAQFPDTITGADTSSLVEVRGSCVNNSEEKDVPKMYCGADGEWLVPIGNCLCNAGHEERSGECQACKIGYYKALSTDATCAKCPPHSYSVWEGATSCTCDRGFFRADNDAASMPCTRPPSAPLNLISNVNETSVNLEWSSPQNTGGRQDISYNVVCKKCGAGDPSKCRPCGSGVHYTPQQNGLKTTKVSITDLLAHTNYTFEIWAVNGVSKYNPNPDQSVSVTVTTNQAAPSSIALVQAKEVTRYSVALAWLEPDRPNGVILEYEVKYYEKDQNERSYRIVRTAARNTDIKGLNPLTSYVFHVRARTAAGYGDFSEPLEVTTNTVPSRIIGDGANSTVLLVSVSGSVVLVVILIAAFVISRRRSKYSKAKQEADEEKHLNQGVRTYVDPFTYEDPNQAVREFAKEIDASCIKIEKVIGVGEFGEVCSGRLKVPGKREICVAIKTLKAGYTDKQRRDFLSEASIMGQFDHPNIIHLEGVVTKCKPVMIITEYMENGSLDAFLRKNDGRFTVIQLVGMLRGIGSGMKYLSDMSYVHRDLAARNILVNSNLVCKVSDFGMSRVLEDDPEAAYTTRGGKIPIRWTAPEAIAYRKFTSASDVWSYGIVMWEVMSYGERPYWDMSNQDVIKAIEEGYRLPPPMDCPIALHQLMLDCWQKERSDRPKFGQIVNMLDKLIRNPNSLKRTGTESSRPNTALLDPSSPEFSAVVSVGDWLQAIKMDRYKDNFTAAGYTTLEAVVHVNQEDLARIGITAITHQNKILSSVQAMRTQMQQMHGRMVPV
# [3] = molecular target: Ephrin type-A receptor 4 (Homo sapiens) (UniProt P54764); details: at 10 µM
# [4] = molecular target: Ephrin type-A receptor 5 (Homo sapiens) (UniProt P54756); details: at 1 µM
# Ephrin type-A receptor 5 (Homo sapiens), sequence (P54756 whole entry): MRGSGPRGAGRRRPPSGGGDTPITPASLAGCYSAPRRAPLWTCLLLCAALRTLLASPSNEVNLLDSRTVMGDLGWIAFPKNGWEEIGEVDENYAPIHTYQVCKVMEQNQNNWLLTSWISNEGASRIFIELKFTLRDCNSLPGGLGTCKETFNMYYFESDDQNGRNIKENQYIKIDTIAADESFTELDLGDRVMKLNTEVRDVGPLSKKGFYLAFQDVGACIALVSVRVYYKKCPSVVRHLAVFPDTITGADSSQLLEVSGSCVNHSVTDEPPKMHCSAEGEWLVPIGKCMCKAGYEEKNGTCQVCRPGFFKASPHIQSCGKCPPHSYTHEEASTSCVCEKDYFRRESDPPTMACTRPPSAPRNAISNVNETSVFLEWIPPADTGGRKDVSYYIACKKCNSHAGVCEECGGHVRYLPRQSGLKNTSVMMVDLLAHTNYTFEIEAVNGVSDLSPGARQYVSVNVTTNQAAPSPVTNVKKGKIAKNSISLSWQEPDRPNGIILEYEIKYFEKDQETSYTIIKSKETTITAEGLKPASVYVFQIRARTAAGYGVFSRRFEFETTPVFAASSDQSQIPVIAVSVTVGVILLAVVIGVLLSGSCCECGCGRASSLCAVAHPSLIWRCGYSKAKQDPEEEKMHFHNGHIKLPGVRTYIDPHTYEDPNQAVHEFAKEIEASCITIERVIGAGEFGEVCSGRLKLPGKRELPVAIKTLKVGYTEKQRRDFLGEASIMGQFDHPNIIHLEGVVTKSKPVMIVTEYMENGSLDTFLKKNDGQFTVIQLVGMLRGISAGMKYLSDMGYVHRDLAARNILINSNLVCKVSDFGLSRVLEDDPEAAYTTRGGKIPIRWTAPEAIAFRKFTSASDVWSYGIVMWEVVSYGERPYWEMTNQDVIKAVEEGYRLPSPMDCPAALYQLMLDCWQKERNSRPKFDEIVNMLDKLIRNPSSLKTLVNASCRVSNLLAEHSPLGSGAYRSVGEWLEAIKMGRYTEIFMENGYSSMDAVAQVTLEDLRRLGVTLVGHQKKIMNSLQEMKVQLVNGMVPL
# [5] = molecular target: Ephrin type-A receptor 5 (Homo sapiens) (UniProt P54756); details: at 10 µM
# [6] = molecular target: Ephrin type-A receptor 7 (Homo sapiens) (UniProt Q15375); details: at 1 µM
# Ephrin type-A receptor 7 (Homo sapiens), sequence (Q15375 28-998 limits assumed): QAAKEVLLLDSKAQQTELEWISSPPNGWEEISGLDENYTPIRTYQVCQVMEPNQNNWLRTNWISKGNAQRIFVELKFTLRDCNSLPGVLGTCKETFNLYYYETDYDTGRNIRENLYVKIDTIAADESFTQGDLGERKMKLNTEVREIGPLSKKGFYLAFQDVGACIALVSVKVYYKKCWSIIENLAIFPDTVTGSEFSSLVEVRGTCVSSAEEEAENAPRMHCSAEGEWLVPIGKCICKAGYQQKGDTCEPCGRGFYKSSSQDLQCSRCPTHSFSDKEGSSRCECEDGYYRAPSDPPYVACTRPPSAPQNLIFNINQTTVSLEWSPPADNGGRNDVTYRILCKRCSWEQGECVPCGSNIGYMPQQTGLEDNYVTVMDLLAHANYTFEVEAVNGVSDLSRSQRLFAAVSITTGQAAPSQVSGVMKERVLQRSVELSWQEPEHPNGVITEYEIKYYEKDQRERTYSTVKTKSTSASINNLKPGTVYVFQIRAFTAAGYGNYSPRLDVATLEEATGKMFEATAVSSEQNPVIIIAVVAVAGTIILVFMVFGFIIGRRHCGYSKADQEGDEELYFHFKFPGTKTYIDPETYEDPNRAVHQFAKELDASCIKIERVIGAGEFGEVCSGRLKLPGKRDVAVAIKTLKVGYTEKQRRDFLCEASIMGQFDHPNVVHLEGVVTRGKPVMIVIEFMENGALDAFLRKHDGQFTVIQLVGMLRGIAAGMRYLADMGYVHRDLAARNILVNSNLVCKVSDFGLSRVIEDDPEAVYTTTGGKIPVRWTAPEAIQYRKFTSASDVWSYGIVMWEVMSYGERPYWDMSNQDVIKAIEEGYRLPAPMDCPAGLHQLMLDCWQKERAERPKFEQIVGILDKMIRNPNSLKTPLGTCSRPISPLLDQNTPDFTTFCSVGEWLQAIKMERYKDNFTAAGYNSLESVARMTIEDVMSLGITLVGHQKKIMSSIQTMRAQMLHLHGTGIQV
# [7] = molecular target: Ephrin type-A receptor 7 (Homo sapiens) (UniProt Q15375); details: at 10 µM
# [8] = molecular target: T2, Ephrin type-A receptor 8 (Homo sapiens) (UniProt P29322); details: at 1 µM
# T2 sequence (whole entry): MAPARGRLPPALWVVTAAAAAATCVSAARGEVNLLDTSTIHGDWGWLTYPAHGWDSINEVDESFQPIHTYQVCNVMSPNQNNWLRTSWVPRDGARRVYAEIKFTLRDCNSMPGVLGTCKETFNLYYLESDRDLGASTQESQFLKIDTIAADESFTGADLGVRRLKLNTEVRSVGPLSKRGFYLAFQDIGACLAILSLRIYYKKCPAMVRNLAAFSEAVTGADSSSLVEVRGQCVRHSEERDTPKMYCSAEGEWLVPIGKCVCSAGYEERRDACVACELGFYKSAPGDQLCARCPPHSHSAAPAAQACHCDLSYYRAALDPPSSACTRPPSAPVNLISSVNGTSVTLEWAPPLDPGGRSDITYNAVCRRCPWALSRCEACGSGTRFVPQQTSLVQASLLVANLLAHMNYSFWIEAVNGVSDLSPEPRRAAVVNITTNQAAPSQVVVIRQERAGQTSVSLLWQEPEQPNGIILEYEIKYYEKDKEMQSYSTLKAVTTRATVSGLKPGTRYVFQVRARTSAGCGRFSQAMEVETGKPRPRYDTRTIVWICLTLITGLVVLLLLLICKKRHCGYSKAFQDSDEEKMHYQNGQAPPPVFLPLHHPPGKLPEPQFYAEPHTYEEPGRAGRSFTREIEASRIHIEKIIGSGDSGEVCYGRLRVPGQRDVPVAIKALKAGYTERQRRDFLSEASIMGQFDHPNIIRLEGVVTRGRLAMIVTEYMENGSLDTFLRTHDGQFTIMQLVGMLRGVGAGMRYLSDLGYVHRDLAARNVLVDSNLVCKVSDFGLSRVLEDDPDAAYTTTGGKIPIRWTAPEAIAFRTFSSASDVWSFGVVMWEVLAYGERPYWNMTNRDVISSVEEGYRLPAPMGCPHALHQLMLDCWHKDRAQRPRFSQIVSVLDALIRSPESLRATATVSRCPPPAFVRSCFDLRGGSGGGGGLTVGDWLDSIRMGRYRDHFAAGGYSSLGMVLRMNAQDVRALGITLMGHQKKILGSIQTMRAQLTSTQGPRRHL
# [9] = molecular target: T2, Ephrin type-A receptor 8 (Homo sapiens); details: at 10 µM
# [10] = molecular target: T3, Ephrin type-B receptor 1 (Homo sapiens) (UniProt P54762); details: at 1 µM
# T3 sequence (whole entry): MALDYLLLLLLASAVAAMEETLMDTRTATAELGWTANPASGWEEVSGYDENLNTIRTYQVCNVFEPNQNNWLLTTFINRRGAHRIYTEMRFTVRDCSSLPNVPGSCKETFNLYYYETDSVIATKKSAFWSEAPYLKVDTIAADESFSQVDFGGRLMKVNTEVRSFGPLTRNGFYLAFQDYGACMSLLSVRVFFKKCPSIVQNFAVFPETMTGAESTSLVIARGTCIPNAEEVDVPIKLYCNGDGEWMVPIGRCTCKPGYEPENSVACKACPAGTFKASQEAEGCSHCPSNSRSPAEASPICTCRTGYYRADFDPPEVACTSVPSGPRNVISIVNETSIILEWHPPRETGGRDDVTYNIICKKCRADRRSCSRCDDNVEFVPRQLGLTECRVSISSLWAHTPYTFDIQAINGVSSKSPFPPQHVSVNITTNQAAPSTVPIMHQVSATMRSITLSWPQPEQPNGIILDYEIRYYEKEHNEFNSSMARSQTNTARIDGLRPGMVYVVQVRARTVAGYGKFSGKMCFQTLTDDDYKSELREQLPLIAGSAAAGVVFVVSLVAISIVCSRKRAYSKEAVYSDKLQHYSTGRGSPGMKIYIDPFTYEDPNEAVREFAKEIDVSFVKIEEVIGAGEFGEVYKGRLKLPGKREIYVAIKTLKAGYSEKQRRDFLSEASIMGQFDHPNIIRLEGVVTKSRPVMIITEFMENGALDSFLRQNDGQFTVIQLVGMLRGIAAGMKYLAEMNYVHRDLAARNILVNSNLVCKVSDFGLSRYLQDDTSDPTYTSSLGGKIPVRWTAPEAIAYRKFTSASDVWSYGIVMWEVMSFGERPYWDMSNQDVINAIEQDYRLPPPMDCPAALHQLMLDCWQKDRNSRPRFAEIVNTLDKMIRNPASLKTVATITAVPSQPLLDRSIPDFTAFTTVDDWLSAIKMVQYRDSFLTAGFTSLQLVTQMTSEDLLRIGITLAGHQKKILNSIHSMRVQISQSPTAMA
compound,measurement,setting,value
COc1cc2ncnc(Nc3ccc(O)c(Br)c3)c2cc1OC,residual activity,[1],20%
same,residual activity,[2],89%
same,residual activity,[3],41%
same,residual activity,[4],74%
same,residual activity,[5],21%
same,residual activity,[6],34%
same,residual activity,[7],7%
same,residual activity,[8],70%
same,residual activity,[9],28%
same,residual activity,[10],62%

# — ChEMBL document CHEMBL2218924, “A broad activity screen in support of a chemogenomic map for kinase signalling research and drug discovery” (Biochem J, 2013)
